# Screening results (PubChem BioAssay)
# Shown is part of a subset that was picked to be rich in hits.
# Pf Dd2 inh: qHTS Primary assay for Inhibitors of Plasmodium falciparum Dd2 growth in vitro; actives 4.3% (n = 120,000); Potency, µM (titrated, usually from 28.9 µM), inactives show at the top dose activity, negative = inhibition, actives largely listed as inhibitors; P. falciparum Dd2 growth, SYBR Green, 72 h; active = well fitted inhibition curve with a large enough effect;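 also: plate controls were DMSO vehicle for no effect and reference drug for full effect; nearly all actives have a fitted effect of over 65% in size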
#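 Readout: SYBR Green fluorescence, 485 nm excitation, 535 nm emission, after ~16 h lysis at 37C. Before that, Dd2-infected red cells (2.5% hematocrit) grew 72 h with compound, 29 uM top final concentration.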
# Starred values were filed as active, the others as inactive; i = inactive; [ ] = another dose, or the depositor's remark. Potency is read from the fitted curve at half-maximal effect.
SMILES,Pf Dd2 inh
COc1ccc(Cl)cc1NC(=O)NCCc1noc(C2CC2)n1,-19%
COc1cc(C(=O)Nc2ccc3c(c2)N(C2CCCC2)C(=O)c2ccccc2S3)cc(OC)c1OC,8.9µM*
COc1cc2c(cc1OC1CCCC1)NC(=O)C21CCN(c2ccnc(C)n2)CC1,13µM*
COc1cc2c(cc1Oc1ccccc1)NC(=O)C21CCN(c2ncc(F)cn2)CC1,4.5µM*
Cc1ccc(C(=O)NC2CCN(c3cc(-c4cccs4)[nH]n3)CC2)cc1F,11µM*
Cc1ccc(C2=NC3(CCN(C(=O)Cc4ccc(F)cc4)CC3)ON2)cc1,-13%
CCN(CC)C(=O)CCc1c(C)nn(-c2ccccc2)c1Oc1ccccc1,10µM*
Cc1nnc2ccc(NCc3ccc(F)cc3)nn12,-9%
CCc1ccc(OCCSc2nc(-c3cccc(C)c3)nc3cc(=O)[nH]n23)cc1,i
COc1ccc(NC(=O)Cn2c(N(C)Cc3ccccc3)nc(C)cc2=O)cc1Cl,-4%
Oc1ccccc1-c1nc2cnccn2c1Nc1ccc(Cl)cc1,2.5µM*
O=C(c1ccccn1)N1CCC2(CC1)CC(Cc1ccccc1)CCO2 (configuration not stated),-8%
CC(Oc1ccccc1)C(=O)NCCc1noc(-c2ccncc2)n1 (configuration not stated),i
COc1ccccc1NC(=O)Cn1nc2c(cc1=O)CCCC2,-12%
COc1ccccc1-c1[nH]nc2ncc(-c3cccc(O)c3)nc12,i
Cc1noc(-c2cn(C3CCN(C(=O)c4cccc(F)c4)CC3)nn2)n1,i
O=C(C1CC1)N1CCN2C(=O)N(Cc3ccc(F)cc3)C[C@H]2C1,27%[44.1 µM]
COc1cccc(CNC(=O)CCC2CCN(S(=O)(=O)c3ccc(C)cc3)CC2)c1,-24%
COCCNC(=O)c1cc(C)nc2onc(C3CCCNC3)c12 (configuration not stated),3%
OCC1(CN2CCCC2)CCN(Cc2cc(F)cc(F)c2)CC1,i
CCN(CC)C(=O)CCc1c(C)nn(-c2cccc(C)c2)c1Oc1ccccc1,-14%
CN(C)C[C@@H]1CN(C)C[C@H]1NC(=O)c1cc(F)ccc1F,17%
COCCn1c(C)cnc1CC1CCN(C(=O)CCC2CCCC2)CC1,i
Cc1nc(-c2ccccc2)cc([C@H]2CN3CC[C@H]2C[C@@H]3CNC(=O)c2ccco2)n1,i
Cc1cccc(OCCCSc2nc(-c3ccc(C(C)(C)C)cc3)nc3cc(=O)[nH]n23)c1C,10µM*
SMILES,Pf Dd2 inh
CC[C@H]1CN(S(=O)(=O)c2ccccc2)CC[C@H]1CC(=O)NC1CCCC1,i
O=C1NC2(CCN(Cc3ccc(F)cc3)CC2)Oc2ccccc21,10µM*
COc1cccc(CN2CCc3c(cc(C(=O)Nc4ccccc4)n3C)C2)c1,1.1µM*
CCn1cnnc1CCNC(=O)CC1C(=O)NCCN1Cc1ccccc1 (configuration not stated),30%
CNc1ncccc1C(=O)N1CCC(O)(c2ccc(C)cn2)CC1,-4%
Cc1ccc(CN2CCC3(CC2)Cc2ccccc2NC3=O)cc1,4.5µM*
CCC(CC)c1cc([C@H]2CN3CC[C@H]2C[C@@H]3CNC(=O)Cc2cccs2)nc(-c2ccncc2)n1,0.71µM*
COc1ccc(NC(=O)C2CCCN(c3cnccn3)C2)c(OC)c1 (configuration not stated),32%
COc1ccccc1CC(=O)NC1CCN(c2cnn(C)c(=O)c2)CC1,19%
COc1ccc(C(=O)N[C@@H]2CCC[C@@H]2C(=O)N2CCN(c3ncccn3)CC2)cn1,-14%
COc1cccc(CC(=O)NCCC2CCN(C(=O)Nc3ccccc3C)CC2)c1,-10%
COc1cc2c(cc1Oc1ccccc1)NC(=O)C21CCN(C(=O)Cc2ccccc2)CC1,-11%
CCc1ccc(CN(Cc2ccco2)c2cnc(S(C)(=O)=O)nc2C(=O)Nc2cccc(C)c2)cc1,11µM*
Fc1ccccc1CN1CCNc2cc(Nc3ccccc3)ncc2C1,-28%[44.1 µM]
O=c1[nH]c(N2CCOCC2)nc2c1CCN(S(=O)(=O)c1ccc3c(c1)CCC3)CC2,22%[5.79 µM]
O=C(O)C1CCc2nnc(C3CCCN(C(=O)c4ccc(C(F)(F)F)cc4)C3)n21 (configuration not stated),4%
COc1cc(O)ccc1-c1nc2cc(C)ccn2c1Nc1ccccc1C,7.9µM*
CS(=O)(=O)N1C[C@@H](Oc2ccccc2)C[C@H]1C(=O)N1CCCC1,-17%
Cc1nc(-c2ccccc2Br)cc([C@H]2CN3CC[C@H]2C[C@@H]3CNC(=O)c2ccco2)n1,-6%
Cc1cnc(C)c(-c2cc(O)c3c(c2)CN(C(=O)C2CCNC2)CCO3)n1 (configuration not stated),3%
O=C(NCc1ccccc1)c1ccc(CSc2nc3cccnc3n2Cc2ccccc2)cc1,-5%
COc1ccc(CC(=O)N2CCCC(c3ccc(C(=O)O)cc3)C2)c(OC)c1 (configuration not stated),8%
COCCCNC(=O)[C@@H]1Cc2cn(Cc3nccn3C)c3cccc(c23)[C@H](CC(C)C)N1,-4%[44.1 µM]
COc1cccc([S+](=O)([O-])N2CCC3(CC2)NC(=O)c2ccccc2O3)c1,i
COc1ccc(C2c3c(oc4ccc(C)cc4c3=O)C(=O)N2CCCN2CCOCC2)cc1OC (configuration not stated),-7%
SMILES,Pf Dd2 inh
Cc1ccc(-c2nc3ccc(Br)cn3c2Nc2ccc3c(c2)OCO3)o1,-20%
Cc1nc(C)c(CN(C)C2CCCN(CCc3ccccc3)C2)nc1C (configuration not stated),-16%
O=C1NC2CCCCC2=C1CC(=O)N1CCc2ccccc21 (configuration not stated),-30%
O=C(c1cccnc1)N1CCC2(COc3ncccc3[S+](=O)([O-])N2)C1 (configuration not stated),9%
C[C@@H](NC(=O)C1CCCC1)c1c(-c2ccc(Cl)cc2)noc1C(=O)O,-13%[44.1 µM]
COc1ccc(C(=O)N2CCOCC3(CN(Cc4ccccc4)C3)C2)c(OC)n1,0.89µM*
c1ccc(CCN2CCNc3cc(NCCN4CCOCC4)ncc3C2)cc1,-4%[44.1 µM]
Cc1ccc(Nc2c(-c3ccccn3)nc3ccc(Br)cn23)cc1,-4%
CSc1ccc(CCNc2ncnc3onc(C)c23)cc1,8.9µM*
O=C(C1CCCC1)N1CCC2(CC1)C(=O)NCN2Cc1ccc(Cl)cc1,i
Cc1nc(N2CCC(NC(=O)c3cccc(F)c3)CC2)cc(C(F)(F)F)n1,i
COC(=O)CO[C@@H]1CO[C@H]2[C@@H]1OC[C@@H]2NS(=O)(=O)c1cccc2cccnc12,9%[44.1 µM]
CC(C)CNC(=O)N(C)CC1CCOCC1,i
CN(C(=O)CN1C(=O)C(c2ccccc2)=NC12CCCC2)c1ccccc1,i
NC1(C(=O)N2CCCC(CCc3cccc(C(F)(F)F)c3)C2)CC1 (configuration not stated),-27%
O=C(Cn1ccn2nc3c(c2c1=O)CCCC3)NCc1cccs1,17%
CC(C)OCCCNC(=O)C1CC(=O)N(c2n[nH]c3cc(Br)ccc23)C1 (configuration not stated),-11%
COc1cccc(-c2cc(CNC(=O)C3COc4c(cccc4OC)C3)no2)c1 (configuration not stated),-2%
O=C(NCc1ccco1)c1ccc2c(c1)N(Cc1ccc(Cl)cc1)C(=O)c1ccccc1S2,-7%
